This passage reports growth results from PubChem BioAssay (NCI).

About 83,000 compounds went through this panel and 20% of them were active in at least one assay; those are over-represented in the sample as a whole.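 Method: cells in 96-well plates; compound added at one concentration; 48 h incubation; percent growth measured; values under 10 scored active.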 Values without a mark were called inactive. Active and inactive are the calls of the source.

The test relates to NCI-H460 lung. Kind of test: NCI-60 one-dose screen, 48 h (100 = growth as untreated, 0 = no growth, -100 = all killed). The conditions noted are these: 10 µM unless noted. The method, then: Growth inhibition of the NCI-H460 human Non-Small Cell Lung tumor cell line is measured as a screen for anti-cancer activity. Cells are grown in 96 well plates and exposed to the test compound for 48 hours. Compounds are tested at a single concentration, which is 10^-5 M for most compounds. The reported endpoint is percent growth (GI% or GIPRCNT), where numbers from 0 - 100% represent growth inhibition, and numbers from -100% - 0 represent cell death. For example, a value of 40 represents 60% growth inhibition. A value of 0 means no net growth occurred over the course of the experiment. A value of -40 indicates 40% of cells at the beginning of the experiment died by the end of the experiment. A value of -100 means all cells are dead at the end of the experiment.
NCI-60 Human Tumor Cell Lines Screen was performed using the standard one-dose NCI protocol, which is described in more detail at https://dtp.cancer.gov/discovery_development/nci-60/default.htm.
Compounds with GIPRCNT values below 10 were considered active. Activity score was based on GIPRCNT using the following formula: […]
Score is 0 for GIPRCNT values of 100 or above, 50 for GIPRCNT values of 0, and 100 for GIPRCNT values of -100.
As for `O=C(Nc1cccnc1Nc1ccc(F)cc1)c1cn(Cc2cccc(Oc3ccccc3)c2)nn1`, the growth was 80.4%.

Turning to `Oc1c(Cl)cc(Cl)c2ccc(Cn3cc(-c4cc(F)cc(F)c4)nn3)nc12`, the growth is 104%. Under `O=C(Cn1cc(CN2C(=O)c3ccccc3S2(=O)=O)nn1)Nc1nc2ccccc2s1` stands 105%; under `Nc1ncnc2c1N=C(c1ccc3c(c1)OCO3)CC(c1ccc([N+](=O)[O-])cc1)N2` (stereo not given), 96.2%; under `CN1CCN(Cc2ccc3c(NNC(=O)c4ccccc4)nc4cc(F)ccc4n23)CC1`, 3.88% (active).

As for `COC(=O)c1cc(-c2ccc(OC)cc2)[nH]c1N/N=C/c1c(Cl)cccc1Cl`, the growth is -9.38% (active). Turning to `CN1CCN(C(=O)OCc2ccc3c(Cl)cc(Cl)c(O)c3n2)CC1`, the growth is 66.8%. Turning to `CCn1c(=S)[nH]c2c(=O)n(C)c(=O)n(C)c21`, the growth was 123%. Consider `OCc1cccc(-c2ccc3ncc(-c4nc(NC5CC5)ncc4F)n3c2)c1`, for which the growth was -4.33% (active). The result for `COc1cc(-c2csc(NC(=O)c3cc(-n4cnc(C)c4)cc(C(F)(F)F)c3)n2)cc(OC)c1OC` reads 33.8%. For `O=C(N/N=C/c1ccc(F)cc1)c1ccc(C(F)(F)F)nc1Nc1cccc(C(F)(F)F)c1`, the growth is -17.7% (active). `Brc1ccc2[nH]cc(-c3nonc3-c3c[nH]c4ccccc34)c2c1`: the growth is 12.2%. In the case of `CCCCN[C@H]1CC[C@@]2(C)[C@@H](CC[C@@]3(C)[C@H]2[C@H](O)C[C@H]2/C(=C(\CCC=C(C)C)C(=O)OC)[C@@H](OC(C)=O)C[C@@]23C)[C@@H]1C`, the growth is 100%. With `CCC(=C(c1ccc(OCCN2CCCC2)cc1)c1ccc(OCCN2CCCC2)cc1)c1ccc(Cl)cc1`, the growth is -86.9% (active). The result for `O=C1CC(N2C(=O)/C(=C/C(Cl)=C\c3ccc([N+](=O)[O-])cc3)SC2=S)C(=O)N1c1ccc(Cl)cc1` (stereo not given) reads 74.5%; that for `O=C(Nc1ccc(NC(=O)c2cc(=O)[nH]c3ccccc23)cc1)Nc1cccc(C(F)(F)F)c1`, 15.3%. The result for `Nc1nc2c([nH]1)c1[nH]c3ccccc3c1c1[nH]c3ccccc3c21` reads 8.05% (active). Turning to `CC(C)c1ccc(COCc2cc(CN3CCCC3)c(O)c3ncccc23)cc1`, the growth was -40.8% (active). Take `COc1cccc(NC(=O)Cn2cc(CN3CCN(c4ccnc5cc(Cl)ccc45)CC3)nn2)c1`: the growth was 97.5%. Under `CC(C)(C)c1cc(-c2nc3ccc(N4CCN(S(C)(=O)=O)CC4)cc3[nH]2)cc(C(C)(C)C)c1O` stands 90.6%. Consider `CC(C)NC1CCC(Nc2ccnc3cc(Cl)ccc23)CC1` (stereo not given), for which the growth is 101%. For `CCCCN1C(=O)/C(=c2\sc3n(c2=O)C2C(NN=3)N(CC)C(=O)N2CC)c2ccccc21` (stereo not given), the growth was 3.01% (active). As to `CCCC(=O)NC(c1ccc2c(c1)OCO2)c1ccc2cccnc2c1O` (stereo not given), the growth is 9.17% (active). As to `O=C1Nc2ccc(I)cc2C1=O`, the growth is 107%. The result for `O=C(NCc1ccccc1)Nc1ccccc1CNc1nc(Nc2ccc(OCCN3CCCC3)cc2)ncc1Cl` reads 39.4%; that for `C=CCn1c(SCC(=O)NCc2cc(C)c(O)c(C)c2)nc2ccc(Cl)cc2c1=O`, 107%; that for `CO[C@H]1/C=C(/C)CCC[C@H](C)[C@H](O)[C@@H](C)C(=O)C(C)(C)[C@@H](O)CC(=O)O[C@@H]1/C(C)=C/c1csc(C)n1`, 6.16% (active).

Turning to `C[C@@H]1CCC[C@H]1CC(N)C(=O)O` (stereo not given in full), the growth is 102%. `CC1(C)c2[nH]c3ccccc3c2C[C@]2(C)[C@H]3CC=C4[C@@H]5C[C@@](C)(C(N)=O)CC[C@]5(C)CC[C@@]4(C)[C@]3(C)CC[C@@H]12`: the growth was 52.6%.

`N#Cc1c(NC(=O)c2ccccc2)sc2c1CCC(=O)C2`: the growth was 16.3%. The result for `CN[C@]12CC3(C=CC(=O)C=C3)O[C@@]1(Cc1ccc(OC)cc1)N(C)C(=O)N2` reads 98.7%; that for `Cc1cccc(Cl)c1NC(=O)c1ccc2nc(NC(=O)NCCN(C)C)sc2c1`, 107%.

Turning to `CC[C@@H](C(=O)[C@@H](C)[C@@H](O)[C@H](C)[C@@H]1O[C@@H]([C@@H](CC)C(=O)NCCc2ccc(F)cc2)CC[C@@H]1C)C1O[C@]2(C=CC(=O)[C@]3(CC[C@@](C)([C@H]4CC[C@](O)(CC)[C@H](C)O4)O3)O2)[C@H](C)C[C@@H]1C` (stereo not given in full), the growth was 35%. Under `N#Cc1c(-c2ccc(Cl)cc2)nc(NN=Cc2cccc(O)c2)nc1N1CCOCC1` stands 77.9%; under `C=C1CC[C@@H]2[C@](C)(COC(C)=O)[C@H](OC(C)=O)CC[C@@]2(C)[C@@H]1CC(Sc1ccccc1)C1=CCOC1=O` (stereo not given in full), 21.7%. Take `CCOC(=O)c1nc(Nc2ccc(NC(=O)Nc3ccc(F)cc3)cc2)c2ccccc2n1`: the growth was 99.1%.

On to `COc1ccc(C(=O)Nc2cccc(C3CC(=O)c4c(cc(OC)c(OC)c4OC)O3)c2)cc1` (stereo not given), for which the growth was 4.37% (active). The result for `O=C(NCCCCNC(=O)OCc1ccc2c(Cl)cc(Cl)c(O)c2n1)OCc1ccc2c(Cl)cc(Cl)c(O)c2n1` reads 2.78% (active); that for `C/C(=N\NC(=O)c1ccccc1O)c1cccc(/C(C)=N/NC(=O)c2ccccc2O)n1`, 21.3%. Under `Cc1cc(=O)[nH]c2c(C#N)cnn12` stands 104%.
